# According to PubChem BioAssay (NCI):
# This is part of a sample that, as a whole, favours compounds with a hit. Of some 83,000 tested, about 20% had one in any assay.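 In brief: 96-well plates, 48 h treatment, single concentration, percent growth endpoint.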 A number with no mark means an inactive call. Active and inactive are the calls of the source. The calls were made as follows: active = growth percent below 10; inactive = the rest.
# Test system: 786-0 renal
# Assay: NCI-60 one-dose screen, 48 h (100 = growth as untreated, 0 = no growth, -100 = all killed)
# Conditions: 10 µM unless noted
row,Structure (SMILES),growth
1,Cn1cc(-c2ccc3c(Nc4cccc(NC(=O)Nc5cccc(F)c5)c4)ncnc3c2)cn1,18.1%
2,CC(C)(C)n1cc(-c2ccnc(NCCNS(=O)(=O)c3ccc(C(F)(F)F)cc3)c2)c(-c2ccccc2)n1,80.5%
3,Cc1nn(C)c2ncnc(Nc3ccccc3Br)c12,97.8%
4,COc1ccc(C(=O)C2OC3=C(C(=O)CC(C)(C)C3)C2c2cccc(Oc3ccccc3)c2)cc1 (stereo not drawn),93%
5,O=C(Nc1ccc2[nH]ncc2c1)c1csc(Nc2ccccc2)n1,38.9%
6,c1ccc(-c2cn3nc(-c4c[nH]c5ccccc45)sc3n2)cc1,102%
7,COc1cc(OCc2cccc(-c3ccccc3)c2C)cc(OC)c1CN1CCCCC1C(=O)NCCOCCOCCN (stereo not drawn),90.8%
8,COc1cc(OC)cc(C(=O)Nc2cnc(Nc3ccc(N4CCOCC4)nc3)nc2Oc2ccc(C(F)(F)F)cc2)c1,54.8%
9,Cc1ccc(-c2nc(C#N)c(S(=O)(=O)n3nc(C)cc3N)o2)cc1,78%
10,CCN1CCN(CCOc2ccc(CNc3ccc4nc(CCC5CCCCC5)[nH]c4c3)cc2)CC1,-11.7% (active)
11,COc1ccc(NC(=O)c2ccc(NC3=C(c4ccc(Cl)cc4)C(=O)NC3=O)cc2)cc1,89.1%
12,CC(=O)OCCOc1cc(Cl)c(Cl)cc1Cl,100%
13,Oc1ccc(C(c2ccc(O)cc2)c2ccc(Cl)cn2)cc1,86.8%
14,CCCS(=O)(=O)Nc1cccc(Nc2ncnc3cc(NC(=O)CCl)ccc23)c1Cl,-88.2% (active)
15,c1ccc2c(-c3cnn4cc(-c5ccc(N6CCNCC6)cc5)cnc34)ccnc2c1,-91.9% (active)
16,COc1ccc(C(=O)/C=C/c2ccc(C)cc2)cc1S(N)(=O)=O,40.8%
17,O=C(OCC(O)(CO)C(=O)NC12CC3CC(CC(C3)C1)C2)c1ccc(Cl)cc1 (stereo not drawn),99.4%
18,O=C(Nc1cccc(Cn2c(=O)[nH]c3ccc(Oc4ncccn4)cc3c2=O)c1)c1cccc(Cl)c1,65.8%
19,Cn1ccnc1C(=O)/C=C/c1ccc(C(=O)Nc2ccccc2F)cc1,18.5%
20,O=C(Oc1ccccc1)c1cc(O)c(O)c(O)c1,55%

row,Structure (SMILES),growth
1,CN(C)CCOc1ccc(/C(=C(/CCCCCCCCCC[P+](c2ccccc2)(c2ccccc2)c2ccccc2)c2ccccc2)c2ccccc2)cc1,-76.6% (active)
2,Clc1nc(N2CCC[N+]3(CC2)CC[N+]2(CCCNCC2)CC3)nc(N2CCC[N+]3(CC2)CC[N+]2(CCCNCC2)CC3)n1 (stereo not drawn),72.8%
3,Clc1ccc(C2=Nn3c(nnc3-c3cc(Cl)cc(Cl)c3Cl)SC2)cc1,3.83% (active)
4,COc1ccc(C(=O)/C=C/Nc2cc(-c3ccccc3)nn2-c2ccccc2)cc1,89%
5,COc1cc(C2=Nc3c(N)nc(N)nc3NC(c3cccc(Nc4ccnc5cc(C(F)(F)F)ccc45)c3)C2)cc(OC)c1OC (stereo not drawn),61%
6,CC(=O)O[C@H]1CC[C@@]2(C)C(=CC[C@@H]3[C@@H]2CC[C@]2(C)C(Cl)=C(c4nc5ccc(Cl)cn5c4NC(C)(C)C)C[C@@H]32)C1,85%
7,COc1ccc(C2=NN3C(C2)c2cc(Br)ccc2OC3c2ccncc2)cc1 (stereo not drawn),92.6%
8,COc1cc(-c2c(-c3ccccc3)c[nH]c2C(=O)NCCCO)c(OC)c2c1OCO2,102%
9,CC(C)(C)c1ccc(C(=O)Nc2sc3c(c2C#N)CCC(=O)C3)cc1,17.6%
10,COc1ccc(Nc2nccc(Nc3ccc4[nH]ncc4c3)n2)cc1,43.5%
11,COc1ccc(-c2nc(SCCC(C)C)nc(N/N=C(/C)c3ccc(N)cc3)c2C#N)cc1,97.9%
12,Nc1cc(-c2ccc(Cl)cc2)nn1-c1nc(-c2ccc(Br)cc2)cs1,93.6%
13,FC(F)(F)c1cc(N2CCCCC2)nc(NCCCNc2ccnc3cc(Cl)ccc23)n1,59.7%
14,CCOC(=O)C1=C(c2ccccc2)N=C2SC=C(c3cccc([N+](=O)[O-])c3)N2C1c1ccc(O)cc1 (stereo not drawn),96.5%
15,COc1ccccc1-c1nc2ccc3[nH]ncc3c2c2c1CCCC2,67.7%
16,C=C(C)Cn1c(SCC(=O)c2cccs2)nc2sc3c(c2c1=O)CCCC3,52.6%
17,COC(=O)c1nc(-c2ccccc2)oc1S(=O)(=O)N1CCN(c2ccc(OC)cc2)CC1,60.9%
18,CCN(CC)CCCNc1cc(OC)cc2cccnc12,102%
19,CC(C)n1nc(-c2ccc3oc(N)nc3c2)c2c(N)ncnc21,-36.7% (active)

# Test system: COLO 205 colon
# Assay: as above
# Conditions: 10 µM unless noted
row,Structure (SMILES),growth
1,Cn1cc(-c2ccc3c(Nc4cccc(NC(=O)Nc5cccc(F)c5)c4)ncnc3c2)cn1,4.23% (active)
2,CC(C)(C)n1cc(-c2ccnc(NCCNS(=O)(=O)c3ccc(C(F)(F)F)cc3)c2)c(-c2ccccc2)n1,87.3%
3,Cc1nn(C)c2ncnc(Nc3ccccc3Br)c12,119%
4,COc1ccc(C(=O)C2OC3=C(C(=O)CC(C)(C)C3)C2c2cccc(Oc3ccccc3)c2)cc1 (stereo not drawn),110%
5,O=C(Nc1ccc2[nH]ncc2c1)c1csc(Nc2ccccc2)n1,33.2%
6,c1ccc(-c2cn3nc(-c4c[nH]c5ccccc45)sc3n2)cc1,87.1%
7,COc1cc(OCc2cccc(-c3ccccc3)c2C)cc(OC)c1CN1CCCCC1C(=O)NCCOCCOCCN (stereo not drawn),20%
8,COc1cc(OC)cc(C(=O)Nc2cnc(Nc3ccc(N4CCOCC4)nc3)nc2Oc2ccc(C(F)(F)F)cc2)c1,83%
9,Cc1ccc(-c2nc(C#N)c(S(=O)(=O)n3nc(C)cc3N)o2)cc1,-32.3% (active)
10,CCN1CCN(CCOc2ccc(CNc3ccc4nc(CCC5CCCCC5)[nH]c4c3)cc2)CC1,-74.3% (active)
11,COc1ccc(NC(=O)c2ccc(NC3=C(c4ccc(Cl)cc4)C(=O)NC3=O)cc2)cc1,86.3%
12,CC(=O)OCCOc1cc(Cl)c(Cl)cc1Cl,121%
13,Oc1ccc(C(c2ccc(O)cc2)c2ccc(Cl)cn2)cc1,4.91% (active)
14,CCCS(=O)(=O)Nc1cccc(Nc2ncnc3cc(NC(=O)CCl)ccc23)c1Cl,-68.9% (active)
15,c1ccc2c(-c3cnn4cc(-c5ccc(N6CCNCC6)cc5)cnc34)ccnc2c1,-58% (active)
16,COc1ccc(C(=O)/C=C/c2ccc(C)cc2)cc1S(N)(=O)=O,95.8%
17,O=C(OCC(O)(CO)C(=O)NC12CC3CC(CC(C3)C1)C2)c1ccc(Cl)cc1 (stereo not drawn),102%
18,O=C(Nc1cccc(Cn2c(=O)[nH]c3ccc(Oc4ncccn4)cc3c2=O)c1)c1cccc(Cl)c1,71.9%
19,Cn1ccnc1C(=O)/C=C/c1ccc(C(=O)Nc2ccccc2F)cc1,32.7%
20,O=C(Oc1ccccc1)c1cc(O)c(O)c(O)c1,99.2%

row,Structure (SMILES),growth
1,CN(C)CCOc1ccc(/C(=C(/CCCCCCCCCC[P+](c2ccccc2)(c2ccccc2)c2ccccc2)c2ccccc2)c2ccccc2)cc1,-64% (active)
2,Clc1nc(N2CCC[N+]3(CC2)CC[N+]2(CCCNCC2)CC3)nc(N2CCC[N+]3(CC2)CC[N+]2(CCCNCC2)CC3)n1 (stereo not drawn),106%
3,Clc1ccc(C2=Nn3c(nnc3-c3cc(Cl)cc(Cl)c3Cl)SC2)cc1,40.5%
4,COc1ccc(C(=O)/C=C/Nc2cc(-c3ccccc3)nn2-c2ccccc2)cc1,110%
5,COc1cc(C2=Nc3c(N)nc(N)nc3NC(c3cccc(Nc4ccnc5cc(C(F)(F)F)ccc45)c3)C2)cc(OC)c1OC (stereo not drawn),70.5%
6,CC(=O)O[C@H]1CC[C@@]2(C)C(=CC[C@@H]3[C@@H]2CC[C@]2(C)C(Cl)=C(c4nc5ccc(Cl)cn5c4NC(C)(C)C)C[C@@H]32)C1,103%
7,COc1ccc(C2=NN3C(C2)c2cc(Br)ccc2OC3c2ccncc2)cc1 (stereo not drawn),110%
8,COc1cc(-c2c(-c3ccccc3)c[nH]c2C(=O)NCCCO)c(OC)c2c1OCO2,114%
9,CC(C)(C)c1ccc(C(=O)Nc2sc3c(c2C#N)CCC(=O)C3)cc1,-61.8% (active)
10,COc1ccc(Nc2nccc(Nc3ccc4[nH]ncc4c3)n2)cc1,26.4%
11,COc1ccc(-c2nc(SCCC(C)C)nc(N/N=C(/C)c3ccc(N)cc3)c2C#N)cc1,109%
12,Nc1cc(-c2ccc(Cl)cc2)nn1-c1nc(-c2ccc(Br)cc2)cs1,100%
13,FC(F)(F)c1cc(N2CCCCC2)nc(NCCCNc2ccnc3cc(Cl)ccc23)n1,7.41% (active)
14,CCOC(=O)C1=C(c2ccccc2)N=C2SC=C(c3cccc([N+](=O)[O-])c3)N2C1c1ccc(O)cc1 (stereo not drawn),116%
15,COc1ccccc1-c1nc2ccc3[nH]ncc3c2c2c1CCCC2,74.7%
16,C=C(C)Cn1c(SCC(=O)c2cccs2)nc2sc3c(c2c1=O)CCCC3,43.6%
17,COC(=O)c1nc(-c2ccccc2)oc1S(=O)(=O)N1CCN(c2ccc(OC)cc2)CC1,61.7%
18,CCN(CC)CCCNc1cc(OC)cc2cccnc12,83.9%
19,CC(C)n1nc(-c2ccc3oc(N)nc3c2)c2c(N)ncnc21,-3% (active)
